Assay outcomes: PubChem, National Center for Advancing Translational Sciences (NCATS)
Compounds with a hit are over-represented: about 5.3% of the library has one in this group of screens.
Six1-Eya2 inh: blocks human Six1 binding to Eya2; activity change, % (concentration not given with the values); AID 651725; Q15475+O00167; AlphaScreen GST-Six1/His-Eya2 binding, biochemical; hits give low values; actives 0.56% (n = 360,000); in the data active = activity change below about -65%; inconclusive = mostly about -30% to -63%; also: % is scaled to controls: 0 for no effect and ±100 for the full control effect
Target sequence (O00167 whole entry, looked up): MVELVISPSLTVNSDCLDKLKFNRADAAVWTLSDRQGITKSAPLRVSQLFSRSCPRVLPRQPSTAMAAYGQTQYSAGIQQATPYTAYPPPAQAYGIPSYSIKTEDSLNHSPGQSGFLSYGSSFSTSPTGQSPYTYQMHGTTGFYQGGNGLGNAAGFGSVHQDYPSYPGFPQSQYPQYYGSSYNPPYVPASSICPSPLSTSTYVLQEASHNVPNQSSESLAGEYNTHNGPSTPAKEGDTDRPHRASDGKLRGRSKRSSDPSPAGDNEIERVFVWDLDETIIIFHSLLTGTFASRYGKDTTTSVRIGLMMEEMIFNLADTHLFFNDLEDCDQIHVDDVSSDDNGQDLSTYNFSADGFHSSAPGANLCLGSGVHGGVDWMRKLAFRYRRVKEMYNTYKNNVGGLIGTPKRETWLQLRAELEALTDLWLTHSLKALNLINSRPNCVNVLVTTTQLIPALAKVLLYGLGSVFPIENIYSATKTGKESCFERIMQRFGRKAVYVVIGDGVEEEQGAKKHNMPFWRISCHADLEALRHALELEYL
Target sequence (Q15475 whole entry, looked up): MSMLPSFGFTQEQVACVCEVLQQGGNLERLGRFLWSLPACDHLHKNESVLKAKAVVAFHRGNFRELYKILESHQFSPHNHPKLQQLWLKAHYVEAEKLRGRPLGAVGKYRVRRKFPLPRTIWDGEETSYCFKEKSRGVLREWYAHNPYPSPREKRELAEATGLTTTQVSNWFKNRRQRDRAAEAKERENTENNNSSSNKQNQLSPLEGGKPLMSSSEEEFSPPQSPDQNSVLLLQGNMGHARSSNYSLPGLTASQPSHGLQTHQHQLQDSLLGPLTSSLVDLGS
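GST-Six1 + His-Eya2 (5X stock: 250/500 nM); Tris pH 8.0, 300 mM NaCl, 0.05% BSA, 0.02% Tween 20; GSH donor/Ni acceptor beads; 1 h 37 °C dark; AlphaScreen readout.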
CtBP-E1A blk: inhibitors of CtBP/E1A interaction | AlphaScreen GST-E1A/His-CtBP binding, 1536-well; hits give low values | activity change, % (test concentration not listed) | actives 0.49% (n = 340,000) | AID 651724; in the data active = activity change below about -65%; inconclusive = mostly about -30% to -63%; also: % is scaled to controls: 0 for no effect and ±100 for the full control effect
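Homogeneous bead-based format: GST-tagged E1A captured on glutathione donor beads, His-tagged CtBP on nickel acceptor beads; compounds precede bead addition by 2 h at 37 °C.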
JMJD2A Tudor: blocks the human JMJD2A Tudor domain | O75164 | AlphaScreen JMJD2A-Tudor / H3K4me3 peptide binding | Potency, µM (highest dose often 114 µM), without a hit: at the highest dose activity change, negative = inhibition, usual class: inhibitors | actives 4.4% (n = 390,000) | AID 504339; also: potency is read from the fitted curve at half-maximal effect; % is scaled to controls: 0 for no effect and ±100 for the full control effect; nearly all actives have a fitted effect of over 50% in size
TDP1 block: blocks human tyrosyl-DNA phosphodiesterase 1; recombinant TDP1, AlphaScreen DNA substrate cleavage; Potency, µM (series often up to 130 µM), inactives show at the highest dose activity change, negative = inhibition, hits mostly inhibitors; Q9NUW8; AID 485290; actives 0.28% (n = 350,000); also: potency is read from the fitted curve at half-maximal effect; % is scaled to controls: 0 for no effect and ±100 for the full control effect; nearly all actives have a fitted effect of over 40% in size
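Recombinant E. coli-expressed Tdp1 (1 nM) preincubated with compound 15 min at RT, then 5'-biotin/3'-phosphotyrosine-FITC DNA substrate (15 nM) added for 5 min. AlphaScreen beads (10 ug/ml) added, 10 min RT; tyrosine-FITC cleavage read as signal loss.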
BAZ2B inh: blocks human BAZ2B; Potency, µM (series often up to 114 µM), for inactives: at the top dose activity change, negative = inhibition, most hits filed as inhibitors; Q9UIF8; AlphaScreen BAZ2B-H3K14Ac peptide displacement; actives 4.4% (n = 360,000); AID 504333; also: potency is read from the fitted curve at half-maximal effect; % is scaled to controls: 0 for no effect and ±100 for the full control effect; nearly all actives have a fitted effect of over 60% in size
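In this displacement format the biotinylated H3(5-23) peptide acetylated at Lys14 serves as ligand at 50 nM, with BAZ2B at 50 nM in PBS pH 7.4 containing 0.01% Tween-20. Donor and acceptor beads are 10 ug/mL final.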
HP1b chromo inh: blocks HP1-beta chromodomain binding to methylated histone tails | P83916 | AlphaScreen HP1-beta / biotin-H3K9me3 peptide binding | Potency, µM (doses to about 114 µM), for the others: top-dose activity change, negative = inhibition, usual class: inhibitors | actives 0.56% (n = 390,000) | AID 540317; also: potency is read from the fitted curve at half-maximal effect; nearly all actives have a fitted effect of over 70% in size
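Compound inhibition of the preformed complex between 50 nM HP1-beta and 50 nM biotinylated H3K9me3 peptide was read by AlphaScreen. Buffer was PBS pH 7.4 with 0.01% Tween-20. Incubations ran 30 min at room temperature, with 10 ug/mL donor/acceptor beads.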
The depositor's hits bear a star; [ ] = another dose, or the depositor's remark. Unless noted, calls follow the shape of the dose curve; as a rule, active = well fitted inhibition curve with a large enough effect; inconclusive = small, poorly fitted or top-dose-only effect; inactive = no such curve, though single readings can be large or run the other way.

What do the screens show for `CC(Nc1cc(C)cc(C)c1)=[N+](C)CCNS(=O)(=O)c1ccc(Cl)cc1`?
Six1-Eya2 inh: -1.9; CtBP-E1A blk: -16.1; JMJD2A Tudor: inconclusive; TDP1 block: 0.2%; BAZ2B inh: -12.4%; HP1b chromo inh: 18.1%

Results for Oc1c(Cl)cccc1Cc1cc(Cl)cc(Cl)c1O ?
Six1-Eya2 inh: -27.8; CtBP-E1A blk: inconclusive; JMJD2A Tudor: inconclusive; HP1b chromo inh: inconclusive

What do the screens show for `C=Cn1ccnc1P(=S)(c1nccn1C=C)c1nccn1C=C`?
Six1-Eya2 inh: inconclusive; CtBP-E1A blk: -90.9*; JMJD2A Tudor: inconclusive; BAZ2B inh: -28.1%; HP1b chromo inh: 37.7%

Results for S=c1[nH]nc(-c2ccn[nH]2)n1-c1ccccc1Cl ?
Six1-Eya2 inh: 4.3; CtBP-E1A blk: 0.0; JMJD2A Tudor: 20µM*; BAZ2B inh: 50.1µM*; HP1b chromo inh: inconclusive

Results for C[n+]1c2ccccc2nc2ccc(NCCO)cc21 ?
Six1-Eya2 inh: -72.9*; CtBP-E1A blk: -69.8*; JMJD2A Tudor: inconclusive; BAZ2B inh: 12.6µM*; HP1b chromo inh: 39.8µM*

What do the screens show for `COc1ccc(CN2CCN(Cc3ccccc3F)CC2)cc1`?
Six1-Eya2 inh: 3.6; CtBP-E1A blk: 0.0; JMJD2A Tudor: 3.16µM*; BAZ2B inh: 17.8µM*; HP1b chromo inh: 17.8µM*

What do the screens show for `NC(=O)CF`?
TDP1 block: 8.2%

Results for C#C[C@@]1(O)CC[C@@H]2[C@@H]3CCC4=CC(=O)CC[C@@]4(C)[C@H]3CC[C@]21C ?
TDP1 block: 12.8%[21 µM]

What do the screens show for `OCCBr`?
TDP1 block: 5.4%

What do the screens show for `CN1CCN2c3ccc(N)cc3CC3(C(=O)NC(=O)NC3=O)C2C1` (stereo unspecified)?
Six1-Eya2 inh: 2.4; CtBP-E1A blk: 8.1; JMJD2A Tudor: 89.1µM*; TDP1 block: 44.7µM*; BAZ2B inh: 7.94µM*; HP1b chromo inh: -12.5%

How did CCCN1CCc2cccc3c2[C@H]1Cc1ccc(O)c(O)c1-3 do in these assays?
Six1-Eya2 inh: -14.5; CtBP-E1A blk: -8.5; JMJD2A Tudor: 22.4µM*; HP1b chromo inh: 15.8µM*

Results for OC(CCNCCc1c[nH]c2ccccc12)C(F)(F)F (stereo unspecified) ?
Six1-Eya2 inh: -1.8; CtBP-E1A blk: 4.0; JMJD2A Tudor: -2.7%; TDP1 block: 0.0%; BAZ2B inh: -8.6%; HP1b chromo inh: 31.9%

How did CN(c1ccccc1)S(=O)(=O)c1ccc2ccccc2c1 do in these assays?
Six1-Eya2 inh: 13.2; CtBP-E1A blk: 18.8; JMJD2A Tudor: 57.5%; TDP1 block: -11.8%; BAZ2B inh: 45.7%; HP1b chromo inh: 102.1%

What do the screens show for `COC(=O)CSc1n[nH]c(=S)s1`?
Six1-Eya2 inh: -1.4; CtBP-E1A blk: 4.6; JMJD2A Tudor: inconclusive; TDP1 block: 5.3%; BAZ2B inh: -28.5%; HP1b chromo inh: 28.2µM*

How did Cc1c(N=Nc2c(O)[nH]c(=O)[nH]c2=O)c(=O)n(-c2ccccc2)n1C do in these assays?
Six1-Eya2 inh: -91.2*; JMJD2A Tudor: 12.6µM*; TDP1 block: 10.0%; BAZ2B inh: 3.16µM*; HP1b chromo inh: 67.1%

What do the screens show for `CC(=Nc1c(C)n(C)n(-c2ccccc2)c1=O)c1c(O)n(Cc2ccccc2)c(=O)[nH]c1=O`?
Six1-Eya2 inh: 18.5; CtBP-E1A blk: -11.8; JMJD2A Tudor: -28.8%; TDP1 block: 8.6%; BAZ2B inh: 4.4%; HP1b chromo inh: 25.3%

What do the screens show for `Cc1cc(Oc2cc(NN3CCCCC3)c([N+](=O)[O-])cc2[N+](=O)[O-])ccc1[N+](=O)[O-]`?
Six1-Eya2 inh: -29.2; CtBP-E1A blk: -22.5; JMJD2A Tudor: 17.8µM*; BAZ2B inh: 50.1µM*; HP1b chromo inh: -20.2%

Results for [CH3][Hg][Cl] ?
TDP1 block: 8.7%

How did CCOC(=O)[C@]12Cc3cc(N(C)C)ccc3[C@H]1N(Cc1ccccc1)C(=O)c1ccccc12 do in these assays?
Six1-Eya2 inh: inconclusive; CtBP-E1A blk: inconclusive; JMJD2A Tudor: 15.8µM*; HP1b chromo inh: -15.8%

Results for Cc1ccc(N)c(C(=O)c2ccc(Br)cc2)c1 ?
Six1-Eya2 inh: inconclusive; CtBP-E1A blk: -24.3; JMJD2A Tudor: 28.2µM*; TDP1 block: 2.7%; BAZ2B inh: 39.8µM*; HP1b chromo inh: inconclusive

How did CCC1C(=O)OC[C@H]1Cc1cncn1C (stereo partly specified) do in these assays?
TDP1 block: 10.2%[56.1 µM]

How did CC(C)NC(=O)C(C)N1CCN(S(=O)(=O)c2ccc3ccccc3c2)CC1 (stereo unspecified) do in these assays?
Six1-Eya2 inh: 6.7; CtBP-E1A blk: 4.5; JMJD2A Tudor: 3.16µM*; TDP1 block: 6.2%; BAZ2B inh: 56.2µM*; HP1b chromo inh: 39.8µM*

Results for CC(C)c1ccc(N2C(=O)NC(=O)/C(=C/c3cnc(-c4ccccc4)nc3)C2=O)cc1 ?
Six1-Eya2 inh: -0.1; CtBP-E1A blk: 0.4; JMJD2A Tudor: 89.1µM*; TDP1 block: inconclusive; BAZ2B inh: inconclusive; HP1b chromo inh: -4.9%

How did Cc1cccc(-n2c(C)nc3ccccc3c2=O)c1C do in these assays?
Six1-Eya2 inh: 10.7; CtBP-E1A blk: 2.0; JMJD2A Tudor: -23.5%; TDP1 block: 4.9%; BAZ2B inh: 13.3%; HP1b chromo inh: 11.5%

What do the screens show for `CC(=O)CC(c1ccc(O)cc1)c1c(O)c2ccccc2oc1=O` (stereo unspecified)?
TDP1 block: 3.6%

What do the screens show for `[Cl][Pt+2][Cl].[NH-]C1CCCCC1[NH-]` (stereo unspecified)?
Six1-Eya2 inh: inconclusive; CtBP-E1A blk: -73.3*; JMJD2A Tudor: 79.4µM*; BAZ2B inh: -10.4%; HP1b chromo inh: -38.3%

What do the screens show for `C[C@@H]1C[C@H](C)C[C@H](C)[C@@H](O)CC(=O)O[C@H]([C@H]2CCC[C@H]2C(=O)O)C/C=C/C=C(/C#N)[C@H](O)[C@@H](C)C1`?
TDP1 block: 7.5%

What do the screens show for `CCOC(=O)Cn1c(C)[n+](C)c2cc(Cl)c(Cl)cc21`?
Six1-Eya2 inh: 1.3; JMJD2A Tudor: 28.2µM*; TDP1 block: 2.6%; BAZ2B inh: -1.1%; HP1b chromo inh: 1.8%

Results for C[C@]12C/C(=C/O)C(=O)C[C@@H]1CC[C@@H]1[C@@H]2CC[C@@]2(C)[C@H]1CC[C@]2(C)O ?
TDP1 block: 18.9%
